Measurements as given in PubChem BioAssay AID1499 (Sanford-Burnham Center for Chemical Genomics, 2009).
Out of some 93,000 compounds screened, about 65 (0.07%) were called active.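 Rule for the calls: active = 10 µM primary screen giving 50% or more activity, confirmed by 40% or more on retest at that dose; inactive = the rest.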 Shown is part of a subset that was picked to be rich in actives.

molecular target: Integrin beta-2 (Homo sapiens) + Integrin alpha-M (Homo sapiens) (UniProt P05107+P11215); assay: agonists of integrin CD11b/CD18-fibrinogen binding – K562 cells, luminescence, primary screen (AID 1499); details: K562 CD11b/CD18 adhesion to fibrinogen, ATPlite luminescence; at 10 µM; hits give high values
Sequence (P05107 whole entry, looked up, other chains not shown): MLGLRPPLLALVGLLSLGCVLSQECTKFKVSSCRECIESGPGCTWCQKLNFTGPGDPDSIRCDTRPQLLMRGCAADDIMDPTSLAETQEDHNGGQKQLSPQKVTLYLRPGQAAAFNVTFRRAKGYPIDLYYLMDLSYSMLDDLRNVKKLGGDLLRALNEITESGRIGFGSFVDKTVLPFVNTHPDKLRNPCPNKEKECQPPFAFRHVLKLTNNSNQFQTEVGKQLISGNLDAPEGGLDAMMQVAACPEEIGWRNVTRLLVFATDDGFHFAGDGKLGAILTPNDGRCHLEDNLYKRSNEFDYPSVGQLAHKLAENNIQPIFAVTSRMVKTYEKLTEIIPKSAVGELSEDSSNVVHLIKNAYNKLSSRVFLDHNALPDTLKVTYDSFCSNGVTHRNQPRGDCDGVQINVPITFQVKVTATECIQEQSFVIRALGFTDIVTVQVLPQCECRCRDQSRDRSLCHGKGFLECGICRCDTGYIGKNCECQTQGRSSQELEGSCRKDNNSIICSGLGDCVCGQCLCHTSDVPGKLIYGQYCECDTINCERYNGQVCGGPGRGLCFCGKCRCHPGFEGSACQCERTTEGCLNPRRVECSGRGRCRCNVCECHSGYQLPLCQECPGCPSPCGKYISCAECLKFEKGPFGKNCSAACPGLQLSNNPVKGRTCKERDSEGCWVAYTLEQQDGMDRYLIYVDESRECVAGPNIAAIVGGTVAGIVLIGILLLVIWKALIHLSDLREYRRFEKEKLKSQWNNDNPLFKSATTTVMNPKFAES

activation, inactive:
CC(Sc1nc2cc(Cl)ccc2s1)C(=O)Nc1ccc2c(c1)OCO2 (centres undefined) 0.6%
COc1ccc2oc(-c3cccc(NC(=O)CSc4ccc(Cl)cc4)c3)nc2c1 13.1%
O=C(CSc1nc2ccccc2c(=O)n1CCCO)N1CCc2ccccc21 2.1%
COc1ccc([N+](=O)[O-])cc1NC(=O)c1ccc(N(Cc2ccccc2C)S(C)(=O)=O)cc1 0.6%
COc1ccc(Br)cc1CN(C)CC(=O)Nc1cc([N+](=O)[O-])ccc1OC -0.1%
Cc1ccc(O)c(CCc2ccccc2)n1 -3.8%
CCC1CCCCN1C(=S)Nc1ccc(SC(F)F)cc1 (centres undefined) 1.7%
O=C(Nc1ccccc1)/C(=C/c1ccc([N+](=O)[O-])cc1)NC(=O)c1ccccc1 29.4%
CCOc1ccc(/C=N/OCC(=O)NCc2cccs2)cc1 -0.5%
CCCn1c(C)cc(/C=C(\C#N)C(=O)OCC(=O)Nc2cc(OC)c(OC)c(OC)c2)c1C 3%
COc1ccccc1OCCC(=O)OCC(=O)NCc1ccccc1 3.3%
CCCc1c(C)nc2c(Br)cccc2c1Cl 2.4%
O=C(CSc1nc2ccccc2[nH]1)Nc1nc(-c2ccccc2)c(-c2ccccc2)o1 -6.7%
Cc1cc(C)cc(C(=O)N2CCN=C2SCc2ccc([N+](=O)[O-])cc2)c1 0.8%
CC(C)C(=O)Nc1ccc2c3c(cccc13)CC2 -4.8%
O=C(CN1CCN(c2ccccn2)CC1)N1CCc2ccccc21 3.8%
Cc1c(C(=O)NCCCc2ccccc2)cccc1[N+](=O)[O-] -3.8%
COC(=O)c1ccc(NC(=O)CSc2nncc3ccc(OC)c(OC)c23)cc1 3%
CCCN1CNC(=S)N(CCc2ccccc2)C1 5.1%
CCOCCCNC(=O)C(=O)NCCCOCC -2.3%
COCCn1c(=NC(=O)c2ccccc2[N+](=O)[O-])sc2cc(S(C)(=O)=O)ccc21 2%
CCc1nnc(NC(=O)[C@@H](NC(=O)c2cccc(C)c2)C(C)C)s1 -1.2%
O=C(COC(=O)c1ccc(Cl)nc1)NCc1ccc2c(c1)OCO2 4%
CC(=O)Nc1ccc(Nc2c([N+](=O)[O-])cc(S(C)(=O)=O)cc2[N+](=O)[O-])cc1 -0.7%
O=C(COC(=O)CSc1nnc(-c2ccc(Cl)cc2)o1)Nc1cc(Cl)cc(Cl)c1 25.1%
CCN(CC)c1ccc([N+](=O)[O-])cc1C(=O)O -7%
CCCCC(O)(CCCC)C(=O)NN(C(=O)CCl)c1ccccc1 3.4%
O=C(Cn1cnc2ccccc21)N/N=C/c1ccco1 -5.8%
CCOc1ncccc1C(=O)N(C)CC(=O)Nc1ccc(F)cc1 -3.5%
N#C/C(=C/c1cccc([N+](=O)[O-])c1)c1nnc2n1CCCCC2 1.1%
Cc1ccc(-c2nn(-c3ccccc3)cc2C(=O)Nc2cccc(S(=O)(=O)N3CCOCC3)c2)cc1 -0.1%
CCCN(CCC)c1c([N+](=O)[O-])c(=O)oc2ccccc12 2.9%
COc1ccc(-c2csc(NC(=O)COC(=O)Cc3ccc(Cl)cc3Cl)n2)cc1 -1.1%
CC(C)NC(=S)N1CCN(S(C)(=O)=O)CC1 0.6%
COC(=O)c1ccc(C(=O)OC)c(NC(=S)N2CCN(c3cc(Cl)ccc3C)CC2)c1 -1.1%
COc1cc(Cl)c(C)cc1NC(=O)[C@@H]1CCCN1C(=O)c1cccs1 -2.3%
O=C(/C=C/c1ccccc1)Nc1nnc(SCC(=O)c2ccc3ccccc3c2)s1 59.6%
CCOC(=O)C1CCN(c2ccc(C(=O)O)cc2[N+](=O)[O-])CC1 -3.3%
COc1cccc(NC(=O)C(Sc2nc3ccccc3c(=O)n2CC(C)C)c2ccccc2)c1 (centres undefined) 1%
CCc1c(C)sc(NC(=O)/C=C/c2ccc3c(c2)OCO3)c1C(=O)OC 9.1%
COc1cc(OC)c(C(=O)OC(C)C(=O)Nc2cc(C(F)(F)F)ccc2Cl)cc1OC (centres undefined) 4.1%
COc1ccc(Cl)cc1NC(=O)[C@@H]1CCCN1C(=O)c1cccs1 2.8%
Cc1c(C(=O)Nc2cccc(-c3nnc4n3CCCCC4)c2)oc2ccccc12 0.4%
Cc1ccc2[nH]cc(CCNC(=O)c3ccc([N+](=O)[O-])cc3)c2c1 -1.3%
Cc1ccc(-n2c(SCC(=O)N3c4ccccc4Sc4ccccc43)nnc2-c2ccncc2)cc1 7.2%
COc1cc(OC)c(C(=O)Nc2ccccc2-c2ccccc2)cc1OC 6.2%
Cc1c(Cl)cnc(NC(=O)COC(=O)c2ccc(S(=O)(=O)NCc3ccco3)cc2)c1Cl 12.8%
CC(C)CCSc1ncnc2c1oc1nc3c(cc12)COC(C)(C)C3 6.2%
Fc1ccccc1CNC(=S)Nc1ccc(Cl)cc1 -7.2%
O=C(NNC(=S)Nc1ccc(Br)cc1Cl)c1ccco1 -7.7%
Cc1ccc(-c2nc(C)sc2CC(=O)OCC(=O)Nc2c(F)cccc2F)cc1 -4%
OCC(CO)(CO)NCc1ccc(-c2ccccc2)cc1 4.4%
C=CCSc1nc2ccccc2[nH]1 6.8%
Cc1ccc2nc(SCc3cn4c(C)cc(C)nc4n3)[nH]c2c1 -2.3%
COc1ccccc1CN(C)C(=O)C1(c2ccc(Cl)cc2)CC1 11.3%
CSCC[C@H](NC(=O)OC(C)(C)C)C(=O)N/N=C/c1cc2ccc(C)cc2nc1Cl 1.8%
CC(=O)c1ccc(NC(=O)Nc2ccc([N+](=O)[O-])cc2C)cc1 -2.3%
O=C(Nc1nnc(C2COc3ccccc3O2)o1)c1ccc(F)cc1 (centres undefined) 3%
CCOC(=O)NC(=O)CSc1nnc(SCCC(=O)O)s1 -3.3%
CN(Cc1ccccc1)C(=O)COC(=O)c1ccccc1Nc1ccccc1 -2.4%
CCS(=O)(=O)Nc1cccc(-c2cc(-c3ccccc3)c3cc(C)ccc3n2)c1 -5.6%
N#Cc1c(NC(=O)c2ccc(N3CCOCC3)c([N+](=O)[O-])c2)sc2c1CCCC2 -0.4%
Cc1nnc(SCC(=O)N2CCOCC2)[nH]c1=O -6.4%
COCCCNC(=O)Cn1cc(/C=C(\C#N)C(=O)N2CCN(c3ccccc3)CC2)c2ccccc21 0%
COc1ccc(OCC(O)CNC(=O)Nc2ccc(Cl)cc2)cc1 (centres undefined) 7.7%
O=C(Nc1ccccc1F)c1ccccc1-c1ccccc1 0.5%
Cc1ccccc1NC(=O)CSC1=NCCN1 3.2%
CC(NC(=S)Nc1ccccc1)C1COc2ccccc2O1 (centres undefined) -1.1%
CC(=O)Nc1ccc(NC(=S)NC(=O)c2ccc([N+](=O)[O-])c(C)c2)cc1 0.9%
Cc1cccc(CC(=O)N2CCN=C2SCc2ccc([N+](=O)[O-])cc2)c1 5.7%
CCOC(=O)c1c(NC(=O)C2CCN(S(=O)(=O)c3ccc(Cl)cc3)CC2)sc2c1CCCC2 15.1%
O=C(CCCCn1c(=O)[nH]c2ccccc2c1=O)NCc1ccc2c(c1)OCO2 -2%
COC(=O)C1=C(NC(=O)C(C)(C)C)CCS1 1.8%
O=C(Nc1ccc2c(c1)OCO2)c1ccc(N2C(=O)c3ccccc3C2=O)cc1 23.5%
Cc1ccc(NC(=O)C(=O)NCc2ccc(/C=N/NC(=O)c3c(C)nc4cc(C)ccn34)o2)cc1 100%
Cc1c(C(=O)NCCN2C(=O)S/C(=C\c3cccs3)C2=O)cccc1[N+](=O)[O-] 23%
CCCC/C(C)=N/NC(=O)NC1CCCCC1 -0.9%
CCc1nnc(NC(=O)C2CC(=O)N(c3ccc4c(c3)OCCO4)C2)s1 (centres undefined) 5%
Cc1ccc(/C=N/NC(=O)CNC(=O)COc2ccccc2)o1 6.3%
Cc1ccc(NC(=O)NC(=O)CSc2nnc(-c3ccc(OC(F)F)cc3)n2N)c(C)c1 -3.1%
CN(C)CCCNC(=S)NCc1ccc(Cl)cc1 2.8%
COc1ccc(C2c3c(C)nn(-c4ccccc4)c3NC(=O)N2c2ccccc2)cc1 (centres undefined) -1.5%
Cc1ccc(NC(=O)Nc2ccccc2)c(Br)c1 12.1%
C/C(=N/NC(=O)C1COc2ccccc2O1)c1ccco1 (centres undefined) 1.2%
Cc1ccc(NC(=S)N2CCN(c3ncccn3)CC2)cc1C -7.7%
Cc1cc2oc(=O)cc(CN3CCN(S(=O)(=O)c4cccs4)CC3)c2cc1C(C)C -0.5%
CSCCC(NC(=O)c1cc([N+](=O)[O-])cc([N+](=O)[O-])c1)c1nc2ccccc2[nH]1 (centres undefined) 22%
O=C(Nc1ccccc1Cl)c1ccccc1S(=O)(=O)c1ccccc1[N+](=O)[O-] 1%
CCn1c2ccccc2c2cc(NC(=O)COC(=O)c3ccccc3Br)ccc21 0.6%
